Our source for the growth values is PubChem BioAssay (NCI).

This is part of a sample that, as a whole, favours compounds with a hit. Of some 83,000 tested, about 20% had one in any assay.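 Single-dose data. Exposure time 48 hours. Values below 10 considered active.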 A number with no mark means an inactive call. Activity calls are given as the source filed them.

The experiment concerns MCF7 breast. As to the kind of experiment: NCI-60 one-dose screen, 48 h (100 = growth as untreated, 0 = no growth, -100 = all killed). The conditions noted are these: 10 µM unless noted. Here is the method:
Growth inhibition of the MCF7 human tumor cell line is measured as a screen for anti-cancer activity. Cells are grown in 96 well plates and exposed to the test compound for 48 hours. Compounds are tested at a single concentration, which is 10^-5 M for most compounds. The reported endpoint is percent growth (GI% or GIPRCNT), where numbers from 0 - 100% represent growth inhibition, and numbers from -100% - 0 represent cell death. For example, a value of 40 represents 60% growth inhibition. A value of 0 means no net growth occurred over the course of the experiment. A value of -40 indicates 40% of cells at the beginning of the experiment died by the end of the experiment. A value of -100 means all cells are dead at the end of the experiment.
NCI-60 Human Tumor Cell Lines Screen was performed using the standard one-dose NCI protocol, which is described in more detail at https://dtp.cancer.gov/discovery_development/nci-60/default.htm.
Compounds with GIPRCNT values below 10 were considered active. Activity score was based on GIPRCNT using the following formula: […]
Score is 0 for GIPRCNT values of 100 or above, 50 for GIPRCNT values of 0, and 100 for GIPRCNT values of -100.
As for `COc1ccc(-c2nn(-c3ccc(NC(=O)Nc4cc(C(F)(F)F)cc(C(F)(F)F)c4)cc3)cc2-c2ccncc2)cc1Cl`, the growth is 15.5%.

As for `COc1ccc(-c2cc3ccc(N(C)C)cc3nc2N)c(F)c1`, the growth was 14.7%.

As for `Nc1ncc(-c2ccc3ncnc(Nc4ccc(F)c(Cl)c4)c3c2)cn1`, the growth is 27.1%.

With `CCOc1cccc(Nc2nc(N)nc3[nH]c4ccc(O)cc4c23)c1`, the growth is 43.1%.

For the compound `O=C(Nc1ccc(F)cc1)Nc1ccc(Br)c(C(F)(F)F)c1`, the growth is 1.94% (active).

Turning to `O=C(O)c1ccccc1C(=O)c1ccc(I)cc1`, the growth was 92.1%.

Regarding `COc1ccc(-c2nnc(SCC(=O)Nc3ccc(C(=O)/C=C/c4ccc(Cl)cc4)cc3)o2)cc1OC`, the growth was 57.5%.

`CCC1CN2C(=N1)c1ccccc1-c1cc(Cl)ccc12` (stereo not given): the growth is 4.59% (active).

Consider `COc1ccc(-c2nnc(SCC(=O)Nc3ccc(C(=O)/C=C/c4ccccc4)cc3)o2)cc1OC`, for which the growth is 56%.

As to `Cc1cc(Nc2ccc(Cl)c(Cl)c2)nc(N)n1`, the growth is 84.4%.

For `COc1ccc(C2=NN(C(=O)COc3ccc(Cl)cc3)C(O)(c3cc(F)c(Cl)cc3Cl)C2)cc1` (stereo not given), the growth was 96.3%.

In the case of `C/C(=N/O)c1ccc(NC(=O)Cn2nc(-c3ccc(Cl)cc3)nc2N)cc1`, the growth is 84.9%.

As for `C[C@H]1C=C(C[C@@H](O)CC#CC#CCCCCC[C@@H](O)[C@H]2CCC(=O)O2)C(=O)O1`, the growth is 115%.

For the compound `COc1cc(Nc2ncccc2C(=O)Nc2nc3ccc(F)cc3s2)cc(OC)c1OC`, the growth is 94.9%.

For the compound `CN(C)CC/C=C1\c2ccccc2Sc2ccc(Cl)cc21`, the growth was 62.3%.

In the case of `C#C[C@@]1(O)[C@@H](CO)O[C@@H](n2cc(C(F)(F)F)c3c(N)ncnc32)[C@@H]1O`, the growth was 1.74% (active).

In the case of `Cc1cccc(NCS(=O)(=O)O)c1`, the growth was 95.1%.

Regarding `CCOC(=O)C1CN(Cc2ccccc2)C(=O)C1=O` (stereo not given), the growth is 100%.

Consider `CC[C@@]1(O)C(=O)OCc2c1cc1n(c2=O)Cc2c-1nc1ccccc1c2/C=N/OC(C)(C)C`, for which the growth was 2.42% (active).

In the case of `Cc1cn(-c2cc(C(=O)Nc3cccc(-n4ccc5c(NC(=O)c6ccccc6)nccc54)c3)cc(C(F)(F)F)c2)cn1`, the growth is 7.18% (active).

Turning to `C[C@H]1C=C(C[C@@H](O)CCCCCCCCCC[C@@H](O)[C@H]2CCC(=O)O2)C(=O)O1`, the growth was 118%.

For `C/C(=N\N=C1/SCC(=O)N1c1ccccc1)c1ccco1`, the growth is 53.7%.

Regarding `c1coc(CSc2ncnc3nc[nH]c23)c1`, the growth is 89.9%.

As to `Cc1ccc(Cn2cc(COc3ccc4c5ccnc(C)c5n(CCCc5ccccc5)c4c3)nn2)cc1`, the growth was 86.2%.

Take `CCc1c(C)c2cc(-n3c(-c4ccc(OC)cc4)csc3=N)c(O)c(C)c2oc1=O`: the growth is 9.39% (active).

As to `Cc1c(F)cccc1NC(=O)c1sc2nc3c(cc2c1N)CCCCC3`, the growth was 14.8%.

With `COc1cc(-c2nc3sc(C)cn3c2/C=C2\C(=O)Nc3ccccc32)c(Br)c(OC)c1OC`, the growth was 1.61% (active).

With `COc1cc(/C=C/C(=O)c2c(C)n([O-])c3cc(C)c(C)cc3[n+]2=O)cc(OC)c1OC`, the growth was 11.1%.

In the case of `Cc1ccc(NC(=O)CN2CCOCC2)cc1Cl`, the growth is 91.8%.

Consider `Clc1ccc(CN2COc3c(ccc4cccnc34)C2)cc1Cl`, for which the growth is 12.6%.

Take `Cc1cc(O[C@@H]2O[C@@H](C)[C@H](O)[C@@H](O)[C@H]2O)c2c3c(c(O[C@@H]4O[C@@H](C)[C@H](O)[C@@H](O)[C@H]4O)cc2c1)C(=O)c1c(O)cccc1C3=O`: the growth is 81%.

`COc1cc2c(cc1OC)-c1c(oc3c4c(ccc3c1=O)OC(C)(C)C=C4)CO2`: the growth was 48.8%.

With `CO[C@H]1/C=C/C=C/C=C/C[C@H](OC(=O)[C@@H](C)NC(=O)C2CCCCC2)[C@H](C)[C@@H](O)/C(C)=C\CCC2=CC(=O)C=C(NC(=O)C1)C2=O`, the growth was -11% (active).

With `CN1C(=O)C2(NN=C(c3cccc4ccccc34)S2)c2ccccc21` (stereo not given), the growth is 24%.

As for `COc1cc(-c2nc3ccccc3s2)ccc1OCc1nc2n(n1)S(=O)(=O)c1ccccc1N2C`, the growth was 90.5%.

As to `CN(CCNCc1ccccn1)CCNCc1ccccn1`, the growth was 6.52% (active).

Consider `COc1ccc(-c2ccc(NC(=O)Nc3ccc(Cl)c(C(F)(F)F)c3)c(C)n2)cc1`, for which the growth was 36.7%.

Regarding `CC(C)(C)OC(=O)NCc1cccc(N=C=S)c1`, the growth was 29.5%.

Consider `COc1ccc(-c2c(C#N)cnc(N)c2-c2nc3cc(C)c(C)cc3[nH]2)cc1`, for which the growth was 50.9%.

On to `Nc1nc(=S)ss1`, for which the growth was 98.3%.
